Structures are written as SMILES. Among all 360,000 compounds or so, about 240 (0.067%) were called active. No stated cut-off is given here; in the data, active means activation above about 50%; inconclusive means mostly about 30% to 49%; inactive means weaker than that. The entries come from a sample that favours actives as a whole.

This is an account of results in PubChem BioAssay AID652025 (National Center for Advancing Translational Sciences (NCATS), 2013).

The assay is described as follows: qHTS of IL-2 Activators. Further: 0% is about no effect. Particulars: IL-2 activation reporter assay, cell-based qHTS; stronger effect = higher value; in transgenic mouse T cells; stimulated with anti-CD3/CD4/CD28 beads. From the text: The adaptive immune response against any infectious agent begins with the activation of an antigen specific T cell. This relatively rare and inert ("naive") T cell undergoes a massive proliferative expansion and differentiation process to generate sufficient number of potent pathogen-specific effector T cells. The effector T cells fight the infection by making cytokines and helping other cells to become fully armed as well. If any naive T cell has antigen receptors (TCRs) that can be activated by self peptides, then a variety of regulatory mechanisms kick in to prevent this cell from performing to its full potential. These processes collectively constitute the phenomenon of immunological tolerance and their failure leads to autoimmunity. One arm of tolerance involves generation of biochemical negative feedback downstream of the TCR (tuning). This is especially relevant to self antigens present in the body over long periods of time (chronic), which form the bulk of our proteome. The negative feedback serves to tune the TCR signaling, such that the ambient antigenic stimulation is nullified intracellularly. Unfortunately, this critical machinery serves as a target for chronic viral, bacterial and parasitic infections (as well as tumors), which can evade a robust immune response, simply by allowing T cells to tune down their signaling to pathogen or malignancy derived antigens. As such, disrupting the tuning in such cases would allow the tolerant T cell to function again and deliver a robust effector response.
If a therapeutic can restore responsiveness to the tuned down T cell, even for a short time, they could combat the pathogen without any additional immunization. To that end, we have developed a sensitive HTS T cell based assay based on IL-2. This assay will be screened against the Molecular Libraries Small Molecule Repository (MLSMR) to find small molecules that could elicit this response.
NIH Chemical Genomics Center [NCGC]
NIH Molecular Libraries Probe Centers Network [MLPCN]
Assay Submitter (PI): Ron Schwartz, NIAID
4 microL (750 cells/well) of unstimulated transgenic mouse T cells (columns 1-3,5-48) are dispensed into Aurora LoBase, black clear-bottom 1536-well assay plates; column 4 receives an identical concentration of transgenic memory T cells as a non-tolerant control. Compounds are then transferred via Kalypsys pin tool equipped with 1536-pin array (10 nL slotted pins, V&P Scientific, San Diego, CA). Following addition of compound and a 60 minute incubation, 1 microL of bead stimulation solution ((0.04 micron Fluospheres (Life technologies, CA) coated with 10ug/ml each anti-CD3 and anti-CD4 (clones 2C11 and GK1.5, BD Biosciences, CA) and mixed with 1ug/ml anti-CD28 (clone PV-1, BD biosciences, CA)). columns 2-48) is added to stimulate the IL-2 response pathway; media is instead added to column 1 as an unstimulated control, while PMA/ionomycin (Sigma Aldrich, MO) is added to column 3 as a control for IL-2 tolerance bypass. The plates are then incubated at 37 degrees C for 18 hours. EGFP and DsRed signal are then detected using an Acumen eX3 Explorer fluorescent plate cytometer. All cells are dispensed in cell media containing EHAA (Quality Biologicals, MD), RPMI (Quality Biologicals, MD), Glutamine (Life Technologies, CA), Penicillin/Streptomycin (Quality Biologicals, MD), 2-ME (Sigma Aldrich, MO) and 10% FBS (Gemini Bioproducts, CA) .
(qHTS replaces the single test concentration by a dilution series.)
As for `CC(=O)N(Cc1cccs1)C1CCOC(C)(C)C1` (configuration not stated), the activation was -0.456% (inactive). On to `CC(=O)Nc1ccc(CN2CCN(Cc3ccc(F)c(F)c3)C(CCO)C2)cc1` (configuration not stated), for which the activation is -0.804% (inactive). For the molecule `Cc1ccccc1N1C(=O)C(Oc2ccc(Cl)cc2)C1CNCC1CCCO1` (configuration not stated), the activation is 0.756% (inactive). With `CCCc1cc(=O)[nH]c(SCc2cc(=O)oc3c(C)c(C)ccc23)n1`, the activation was -0.327% (inactive).

As for `CCC(C)NC(=O)/C=C/c1ccc(S(=O)(=O)NCc2ccco2)cc1` (configuration not stated), the activation is -0.382% (inactive).

For `O=C(Nc1ccc(Br)cc1)C1CCC(=O)N1Cc1ccccc1Cl` (configuration not stated), the activation was -1.19% (inactive).

Regarding `COc1ccc(CNC(=O)CN2C(=O)NC3(CCCc4sccc43)C2=O)cc1` (configuration not stated), the activation was 1.66% (inactive). Consider `Cc1cc(C)n(CCNC(=O)CC2C(=O)NCCN2Cc2ccc(C)o2)n1` (configuration not stated), for which the activation was -0.111% (inactive). Next, `O=S(=O)(Nc1nccs1)c1ccc2c(c1)OCCO2`: -0.72% (inactive). Turning to `COc1cccc(C(NC(C)=O)c2nc(-c3ccccc3OC)cs2)c1` (configuration not stated), the activation was 0.438% (inactive). Turning to `C/C(=N\NC(=O)c1ccc(CSc2nc(C)cc(C)n2)cc1)C1CCCCC1`, the activation was -0.149% (inactive). In the case of `CC(C)(C)OC(=O)Nc1ccc([C@@H](NC(=O)OC(C)(C)C)C(=O)OC(C)(C)C)cc1`, the activation is 1.22% (inactive). Consider `Nc1nc(-c2sc3nc4c(cc3c2N)CCCC4)nc(N2CCOCC2)n1`, for which the activation is -1.7% (inactive). Next, `CN(CCCC(=O)Nc1nccs1)S(=O)(=O)c1ccc(Cl)cc1`: -1.49% (inactive); `C=CCN1C2CCCC1CC(NC(=S)Nc1cccc(OC)c1)C2` (configuration not stated): -0.0533% (inactive); `COc1ccc(COC[C@H](CC(C)C)N2CCN(C(=O)c3cccc(C(F)(F)F)c3)CCC2=O)cc1`: -1.15% (inactive). Next, `COc1ccc(/C=C/CN2CCN(Cc3ccc(C)cc3)C(CCO)C2)cc1` (configuration not stated): 0.996% (inactive); `COc1ccc(NC(=O)/C(N=Nc2cccc(S(=O)(=O)Nc3ccc(SC(F)F)cc3)c2)=C(\C)O)cc1`: 0.0635% (inactive).

With `Cc1ccc(-n2c(C)nnc2SCC(=O)NC2CC2)cc1`, the activation was -1.22% (inactive). On to `Cc1ccc(S(=O)(=O)CC(=O)Nc2sc(C)c(C)c2C(N)=O)cc1`, for which the activation is 0.0351% (inactive). Regarding `CCNc1c(NS(=O)(=O)c2ccc(C3CCCCC3)cc2)c(=O)oc2ccccc12`, the activation was -0.121% (inactive).

As for `Cc1cccc(NC(=S)N2CCCC(c3nc4ccccc4[nH]3)C2)c1` (configuration not stated), the activation was -0.267% (inactive). `Cc1nn(CCOc2ccc(Br)cc2)c(C)c1[N+](=O)[O-]`: the activation is -2.36% (inactive). Consider `CCOC(=O)C1C(=O)OC2(CCCC2)C1C(=O)OCC` (configuration not stated), for which the activation was -0.195% (inactive). In the case of `CCCNC(=O)C1(C)CCN(Cc2csc(-c3ccc(Cl)cc3)n2)C1` (configuration not stated), the activation is -0.168% (inactive).

Consider `Cc1ccc(C(CC(=O)O)NC(=O)c2ccc(S(=O)(=O)N3CCCC3)cc2)cc1` (configuration not stated), for which the activation is 0.29% (inactive). `NC(N)=NCCCc1cn(CC(=O)N2CCNCC2)nn1`: the activation was -0.704% (inactive).
